In PubChem BioAssay (NCATS):
Inconclusive results are not listed. A number with no mark means an inactive call. Calls follow the shape of the dose curve; as a rule, active = well fitted inhibition curve with a large enough effect; inconclusive = small, poorly fitted or top-dose-only effect; inactive = no such curve, though single readings can be large or run the other way. Where a SMILES comes first, the peptide text is derived from it. [ ]: non-standard residue; d: D form. pGlu = O=C1CC[C@@H](C(=O)O)N1

Assay: qHTS assay for measurement of the activity of small molecule inhibitors on Zika virus induced Caspase-3 activity in human iPSC derived neural progenitor cells (hNPCs) (AID 1224857); also: % of control where 0% means no effect; nearly all actives have a fitted effect of over 65% in size
Conditions: hNPCs ZIKV-induced caspase-3/7, Caspase-Glo luminescence, 6 h; series mostly up to 45.7 µM; activity change, negative = inhibition: at the top concentration
How it was run: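 After overnight (16–20 h) culture at 350 cells/well, hNPCs get compound, then ZIKV 2 FFU/cell one hour later. Six hours on, Caspase-Glo 3/7 is added and luminescence measured.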

SMILES | activity change, negative = inhibition
Cc1ccc(C(C)OC(=O)C2(C)CCC(C(=O)O)C2(C)C)cc1 (stereo not given) | -8.08%
Cc1cc(O)c2c(O)c3c(O)cccc3cc2c1 | -8.57%
O=C(CCCl)NCc1ccccc1 | -2.26%
CCCCCCn1c(=O)c2c(ncn2C)n(C)c1=O | -4.13%
O=c1[nH]c2ccccc2c(=O)n1CCCl | 12.3%
CCc1cccc2c(CCO)c[nH]c12 | -9.75%
C#CC(C)(CC)OC(=O)c1ccccc1C(=O)O (stereo not given) | -1.39%
C[N+]1(CC2COC(c3ccccc3)(c3ccccc3)O2)CCCCC1 (stereo not given) | -9.17% [at 20.5 µM]
[O-][n+]1cccc(/C(Cl)=N/OC[C@@H](O)CN2CCCCC2)c1 | 10.9%
C[C@H]1C[C@H]2[C@@H]3CCC4=CC(=O)C=C[C@]4(C)[C@H]3C(=O)C[C@]2(C)[C@@]1(O)C(=O)CO | -3.06%
CCNC(=O)[C@@H]1CCCN1C(=O)[C@H](CCCN=C(N)N)NC(=O)[C@H](CC(C)C)NC(=O)CNC(=O)[C@H](Cc1ccc(O)cc1)NC(=O)[C@H](CO)NC(=O)[C@H](Cc1c[nH]c2ccccc12)NC(=O)[C@H](Cc1cnc[nH]1)NC(=O)[C@@H]1CCC(=O)N1 ([pGlu]HWSYGLRP-NHEt) | 12.2%
CC(=O)N[C@@H](CO)C(=O)N[C@@H](CC(=O)O)C(=O)N[C@@H](CCCCN)C(=O)N1CCC[C@H]1C(=O)O (Ac-SDKP-OH) | -1.51%
CCCCN(CCN(CCCC)C(=O)N1CCOCC1)C(=O)N1CCOCC1 | -10.7%
Cc1cc(CCCOc2c(C)cc(-c3noc(C(F)(F)F)n3)cc2C)on1 | 4.01%
Nc1ccc(C(=O)N2CC3CC(CN(Cc4ccccc4)C3)C2)cc1 | 0.648%
